Sampled rows, rich in hits. Any-hit rate of the full collection: about 2.3%.
Mcl-1 Bim block = disrupts Bim peptide binding to human Mcl-1 | Q07820 | Bead-based flow cytometry, Bim peptide-Mcl-1 binding | inhibition, % at 10 µM | 190,000 tested, 0.1% active; in the data active = inhibition above about 40%;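 also: 0% = no compound tracer wells and 100% = peptide blocker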
MCL1-BIM inh = disrupts human MCL1 binding to BIM-BH3 peptide | Q07820 | GST-MCL1 / FITC-Bim-BH3 fluorescence polarization | inhibition, % at 10.9 µM | 320,000 tested, 0.68% active | AID 2057;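 active = inhibition above the mean inhibition of all tested compounds plus 3 SD, set per campaign, cut at about 40% in these data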;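 also: 0% = DMSO wells and 100% = unlabeled Bim-BH3 peptide control; higher means more loss of mP so more displacement of Bim peptide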
Mcl1-Bid inh = disrupts binding of human Mcl-1 to Bid peptide; AID 1021; TR-FRET Mcl-1/Bid-Dy647 peptide binding, 1536-well; 220,000 tested, 0.97% active; inhibition, % at 21.7 µM;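 active = compounds that cut the binding signal by more than half at the single screening dose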;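 also: His-tagged Mcl-1 with europium anti-His antibody binding Bid BH3 peptide; 0% = Mcl-1 plus peptide wells and 100% = peptide-only wells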
Mcl1 Noxa PPI = disrupts binding of human Mcl-1 to Noxa peptide; AID 1022; inhibition, % at 21.7 µM; Q07820; TR-FRET Mcl-1/Noxa peptide binding, 2 h; 220,000 tested, 1.5% active;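 active = compounds that cut the protein-peptide binding signal by more than 50% relative to plate controls in a single-dose test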;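 also: His-tagged Mcl-1 with rhodamine Noxa BH3 peptide and terbium anti-His antibody; 0% = Mcl-1 plus Noxa peptide wells and 100% = peptide-only wells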
GLD-1 TGE inh = GLD-1-TGE RNA interaction inhibition (C. elegans); Q17339; purified GLD-1 + fluorescein TGE RNA, fluorescence polarization; inhibition, % at 5.96 µM; 320,000 tested, 0.44% active; AID 2280;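 active = percent inhibition above a per-plate cutoff, the plate mean of test compounds plus 3 SD, cut at about 30% in these data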;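 also: 0% = DMSO wells with GLD-1 and probe and 100% = wells lacking GLD-1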
Target sequence (Q17339 whole entry, looked up): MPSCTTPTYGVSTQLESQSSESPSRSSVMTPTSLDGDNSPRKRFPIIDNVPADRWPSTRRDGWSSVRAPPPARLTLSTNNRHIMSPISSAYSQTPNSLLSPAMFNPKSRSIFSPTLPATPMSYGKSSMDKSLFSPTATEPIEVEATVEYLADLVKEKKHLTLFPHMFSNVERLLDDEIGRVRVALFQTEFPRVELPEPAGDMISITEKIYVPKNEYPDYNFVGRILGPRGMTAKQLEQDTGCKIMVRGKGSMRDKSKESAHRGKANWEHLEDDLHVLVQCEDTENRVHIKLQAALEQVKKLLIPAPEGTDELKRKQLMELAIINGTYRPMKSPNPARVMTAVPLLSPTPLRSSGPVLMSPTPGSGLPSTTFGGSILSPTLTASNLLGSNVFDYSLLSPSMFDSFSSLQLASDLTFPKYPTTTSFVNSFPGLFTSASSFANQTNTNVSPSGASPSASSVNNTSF
Bcl-xL primary = Bcl-xL (human) inhibition | Q07817 | GST-Bcl-xL / FITC-Bim BH3 peptide fluorescence polarization | AID 2129 | 320,000 tested, 0.7% active | inhibition, % at 10.9 µM;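 active = inhibition above the mean of all tested compounds plus 3 SD, cutoff set per campaign, cut at about 30% in these data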;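 also: 0% = DMSO wells and 100% = unlabeled Bim-BH3 peptide competitor; inhibitors lower millipolarization by displacing the labeled peptide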
Target sequence (Q07817 whole entry, looked up): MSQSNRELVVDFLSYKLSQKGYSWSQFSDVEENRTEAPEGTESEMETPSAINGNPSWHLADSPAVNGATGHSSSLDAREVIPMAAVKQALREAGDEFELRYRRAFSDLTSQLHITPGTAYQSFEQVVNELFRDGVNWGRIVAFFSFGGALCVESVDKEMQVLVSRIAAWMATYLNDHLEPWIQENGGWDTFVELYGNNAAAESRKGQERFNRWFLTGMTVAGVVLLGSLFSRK
GLD-1 TGE cf = confirmation of C. elegans GLD-1 TGE RNA binding inhibitors; shares compounds with GLD-1 TGE inh; GLD-1/FL-TGE RNA fluorescence polarization, biochemical; inhibition, % at 5.96 µM; 550 tested, 10% active;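 active = average inhibition across triplicates above the hit cutoff set in the primary screen, cut at about 32% in these data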;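 also: 0% = GLD-1 with RNA probe and DMSO and 100% = wells lacking GLD-1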
* = called active by the depositor.

Results for Cc1ccc(-c2nc3ccc(C(=O)O)cc3nc2-c2ccc(C)cc2)cc1 ?
Mcl-1 Bim block: -2.0; MCL1-BIM inh: 0.5; Mcl1-Bid inh: 1.9; Mcl1 Noxa PPI: 8.8; GLD-1 TGE inh: 3.3; Bcl-xL primary: 2.0

Results for CC(=O)c1cc(C(=O)N2CCCC(C(=O)c3ccc(Cl)cc3)C2)cs1 (configuration not stated) ?
MCL1-BIM inh: -1.4; GLD-1 TGE inh: 0.5; Bcl-xL primary: 2.5

Results for CCN1C/C(=C/c2cccs2)c2nc3ccccc3c(C(=O)O)c2C1 ?
MCL1-BIM inh: 34.5; Mcl1-Bid inh: 30.5; Mcl1 Noxa PPI: 43.5; GLD-1 TGE inh: 35.2*; Bcl-xL primary: 32.5*; GLD-1 TGE cf: 34.4*

Results for O=C(CNC(=O)c1cccnc1)N/N=C/c1ccc(O)cc1O ?
MCL1-BIM inh: 19.8; GLD-1 TGE inh: 32.8*; Bcl-xL primary: 20.7; GLD-1 TGE cf: 11.0

What do the screens show for `Cc1ccc(-n2c(=O)c3sccc3n(CC(=O)N3CCCC3)c2=O)cc1`?
Mcl-1 Bim block: 0.0; MCL1-BIM inh: -3.0; Mcl1-Bid inh: -9.3; Mcl1 Noxa PPI: -10.5; GLD-1 TGE inh: -6.7; Bcl-xL primary: -1.1

What do the screens show for `CN1C[C@H](C(=O)NC2(C)OC3(O)[C@@H]4CCCN4C(=O)[C@H](Cc4ccccc4)N3C2=O)CC2c3cccc4[nH]cc(c34)C[C@H]21` (some centres not stated)?
MCL1-BIM inh: 38.2; GLD-1 TGE inh: 33.4*; Bcl-xL primary: 36.1*; GLD-1 TGE cf: 2.2

What do the screens show for `COc1ccc(OC)c(-c2cc(C(=O)Nc3ccccc3C(N)=O)c3ccccc3n2)c1`?
MCL1-BIM inh: 0.7; GLD-1 TGE inh: 33.5*; Bcl-xL primary: 5.1; GLD-1 TGE cf: -1.7

What do the screens show for `COc1ccccc1CN(C)C(=O)CN1C(=O)c2ccccc2C1=O`?
MCL1-BIM inh: -4.3; GLD-1 TGE inh: 1.1; Bcl-xL primary: -1.4

How did O=C(CSc1nc(=O)n2ccccc2n1)NC1CCCCC1 do in these assays?
MCL1-BIM inh: 0.2; GLD-1 TGE inh: 4.0; Bcl-xL primary: 0.0

Results for Cn1c(=O)c2ncn(CC(=O)O)c2n(C)c1=O ?
MCL1-BIM inh: -0.1; Mcl1-Bid inh: 5.5; Mcl1 Noxa PPI: -11.3; GLD-1 TGE inh: 0.1; Bcl-xL primary: -0.2

How did C/C(=N\O)c1ncc(C(F)(F)F)cc1Cl do in these assays?
Mcl-1 Bim block: -2.0; MCL1-BIM inh: -3.6; Mcl1-Bid inh: -31.9; Mcl1 Noxa PPI: 0.7; GLD-1 TGE inh: 0.1; Bcl-xL primary: 0.3

How did COc1cc(NC(=O)c2cccs2)cc(OC)c1 do in these assays?
Mcl-1 Bim block: -1.0; MCL1-BIM inh: 9.7; Mcl1-Bid inh: -7.9; Mcl1 Noxa PPI: -3.5; GLD-1 TGE inh: 52.3*; Bcl-xL primary: 6.8; GLD-1 TGE cf: -1.6

Results for CCN(CC(=O)NC1CCS(=O)(=O)C1)S(=O)(=O)c1c(C)c(C)cc(C)c1C (configuration not stated) ?
MCL1-BIM inh: 4.0; GLD-1 TGE inh: -8.6; Bcl-xL primary: 5.4

Results for CCn1c(CNC(=O)c2cccnc2)cc2ccccc21 ?
MCL1-BIM inh: 0.0; GLD-1 TGE inh: 6.0; Bcl-xL primary: 5.0

Results for COc1ccc(CN2CC(=O)N3[C@H]4c5cc(C)ccc5OC[C@@H]4[C@H](c4ccccc4)[C@]3(C)C2=O)cc1 ?
GLD-1 TGE inh: 33.1*; GLD-1 TGE cf: 14.6

How did O=C1c2ccccc2C(=O)c2c(O)c(O)cc(O)c21 do in these assays?
GLD-1 TGE inh: 69.5*; GLD-1 TGE cf: 42.8*

What do the screens show for `O=[N+]([O-])c1cc(CN2CCN(c3cccc(C(F)(F)F)c3)CC2)c2cccnc2c1O`?
Mcl-1 Bim block: 0.0; MCL1-BIM inh: 9.9; Mcl1-Bid inh: -3.4; Mcl1 Noxa PPI: -13.3; GLD-1 TGE inh: -8.3; Bcl-xL primary: 2.5

What do the screens show for `O=C(c1ccc2ccccc2n1)N1CCN(S(=O)(=O)c2ccccc2)CC1`?
GLD-1 TGE inh: -2.2

What do the screens show for `CC(C)C(NC(=O)c1ccccc1)C(=O)N1CCCCCC1` (configuration not stated)?
MCL1-BIM inh: -1.8; GLD-1 TGE inh: -0.6; Bcl-xL primary: 1.6

How did C=CCN(c1ccc(C(=O)NCCN2CCOCC2)cc1)S(C)(=O)=O do in these assays?
MCL1-BIM inh: 9.8; GLD-1 TGE inh: 4.7; Bcl-xL primary: 6.3

Results for Cc1ccccc1/C=C/c1cc[n+](C)cc1 ?
Mcl-1 Bim block: -4.0; MCL1-BIM inh: -11.9; Mcl1-Bid inh: 13.9; Mcl1 Noxa PPI: 19.6; GLD-1 TGE inh: 2.3; Bcl-xL primary: -6.5

Results for Cc1ccc(OCC(=O)c2ccc(Cl)s2)c([N+](=O)[O-])n1 ?
Mcl-1 Bim block: -1.0; MCL1-BIM inh: 17.6; Mcl1-Bid inh: -104.9; Mcl1 Noxa PPI: 49.2; GLD-1 TGE inh: 30.7*; Bcl-xL primary: 17.6; GLD-1 TGE cf: -5.1

Results for COCCC(=O)N1CCC(n2nccc2NC(=O)c2ccccc2C)CC1 ?
MCL1-BIM inh: 5.9; GLD-1 TGE inh: 4.2; Bcl-xL primary: 6.5

How did COc1cc(NS(=O)(=O)c2ccc(-c3ccc(=O)[nH]n3)o2)cc(OC)c1OC do in these assays?
MCL1-BIM inh: -0.8; GLD-1 TGE inh: -4.0; Bcl-xL primary: -1.2

Results for N#Cc1ccccc1OCC(=O)NNC(=O)CNC(=O)c1cccc(Br)c1 ?
MCL1-BIM inh: 9.8; GLD-1 TGE inh: 0.1; Bcl-xL primary: 0.8; GLD-1 TGE cf: 0.6

How did COc1ccccc1-c1cnn2c(NC3CCCC3)cc(C)nc12 do in these assays?
MCL1-BIM inh: 2.0; GLD-1 TGE inh: 66.1*; Bcl-xL primary: -1.6; GLD-1 TGE cf: -2.4

Results for CC(=O)Oc1cccc2c1C(=O)c1c(OC(C)=O)cc(C(=O)O)cc1C2=O ?
Mcl-1 Bim block: 0.0; MCL1-BIM inh: 10.4; Mcl1-Bid inh: 21.8; Mcl1 Noxa PPI: 21.4; GLD-1 TGE inh: 51.9*; Bcl-xL primary: 18.6; GLD-1 TGE cf: 41.5*

Results for CCN1CCN(Cc2ccc(NC(=O)c3ccc(C)c(NC(=O)c4ccnnc4)c3)cc2C(F)(F)F)CC1 ?
MCL1-BIM inh: -6.5; Mcl1-Bid inh: -59.1; Mcl1 Noxa PPI: 8.2; GLD-1 TGE inh: 39.1*; Bcl-xL primary: -1.1; GLD-1 TGE cf: 2.2

Results for COC(=O)c1ccc(CNC(=O)Cn2nnnc2CN(C)C(C)C)cc1 ?
MCL1-BIM inh: 5.8; GLD-1 TGE inh: 138.2*; Bcl-xL primary: 4.3; GLD-1 TGE cf: -4.4
